Laboratory results published in PubChem BioAssay (NCATS).
Unmarked numbers belong to inactive results. Records with an inconclusive call do not appear. Where a call stands in place of a potency, no number is given. The source made the active and inactive calls. Unless noted, the call rests on the fitted dose curve; in most records, active means well fitted curve in the direction sought with a large enough effect; inconclusive means small, poorly fitted or top-dose-only effect, or another doubt; inactive means no such curve, though single readings can be large; an effect the other way counts as inactive or inconclusive.

Assays:
[1] = target: Rap guanine nucleotide exchange factor 3 (Homo sapiens) (UniProt O95398); experiment: Confirmatory qHTS for antagonist of cAMP-regulated guanine nucleotide exchange factor 3 (EPAC1) (AID 1645880); further: nearly all actives have a fitted effect of over 55% in size; further: potency means the concentration at half of the fitted maximal effect
In short: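 Released BODIPY-GDP fluoresces less than Rap1-bound BODIPY-GDP; the signal is followed at 480/540 nm at 5-min intervals over 30 min, after 5 min at room temperature. Reactions contain 100 nM EPAC1, 250 nM RAP1B-BODIPY-GDP and 50 uM GDP; results are normalized to ATA and DMSO.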

[2] = target: Rap guanine nucleotide exchange factor 3 (Homo sapiens) (UniProt O95398); experiment: Confirmatory qHTS for agonist of cAMP-regulated guanine nucleotide exchange factor 3 (EPAC1) (AID 1645881); further: nearly all actives have a fitted effect of over 75% in size; further: potency means the concentration at half of the fitted maximal effect;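 on activation: EPAC1 catalysed release of BODIPY-GDP from Rap1B seen as fluorescence loss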
[3] = target: Rap guanine nucleotide exchange factor 4 (Homo sapiens) (UniProt Q8WZA2); experiment: Confirmatory qHTS for agonist of cAMP-regulated guanine nucleotide exchange factor 4 (EPAC2) (AID 1645884);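 further: nucleotide exchange releases bodipy-GDP from Rap1 and this lowers its fluorescence; nearly all actives have a fitted effect of over 65% in size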; further: potency means the concentration at half of the fitted maximal effect
[4] = target: Rap guanine nucleotide exchange factor 3 (Homo sapiens) (UniProt O95398); experiment: Counterscreen qHTS for antagonist of cAMP-regulated guanine nucleotide exchange factor 3 (EPAC1) (AID 1645888)
In short: (§1)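 Rap1B-BODIPY-GDP 250 nM + GDP 50 uM; cpds 7-pt, final 9.74 nM–152 uM (activator mode) or from 7.32 nM upwards (inhibitor mode); RT; FI 480/540 nm at 5 and 30 min, then ± cAMP, reread.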

[5] = target: Glucocorticoid receptor (Homo sapiens) (UniProt P04150); experiment: GR-GFP Redistribution (AID 450;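 active means compounds whose dose series gives a full or clear partial fitted curve of increased nuclear translocation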; further: potency means the concentration at half of the fitted maximal effect); conditions: U2OS GR-GFP nuclear translocation, laser cytometry, 2 h
[6] = target: Glucocorticoid receptor (Homo sapiens) (UniProt P04150); experiment: GR-EFC Redistribution (AID 451; calls by dose curve; further: potency means the concentration at half of the fitted maximal effect); conditions: CHO-K1 GR-EFC translocation, beta-gal luminescence, 2 h
In short: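 Translocation of GR-ED fusion to nuclear EA restores b-gal, read by luminescence after 1 h room-temperature detection. Engineered CHO-K1 biosensor cells, 1,000/well, exposed 2 h at 37 C to titrations up to 46 uM final.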

[7] = target: Mitogen-activated protein kinase 10 (Mus musculus) (UniProt Q61831); experiment: JNK3 AlphaScreen Assay (AID 530; active means well fitted curve in either direction with a large enough effect, not every such curve was filed as active;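 further: kinase came from lysate of stimulated human HepG2 cells; signal reports phosphorylation of biotinylated GST-cJun 1-79 at Ser73 with 10 µM ATP; series mostly up to about 57 µM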)
In short: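 Kinase buffer: 20 mM Tris-HCl pH 7.6, 10 mM MgCl2, 1 mM DTT, 0.1 mM Na3VO4, 0.01% Tween-20; ATP 10 uM. Substrate biotin-GST-cJun(1-79), enzyme from activated HepG2 lysates. Detection by Ser73 phospho-antibody AlphaScreen.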

[8] = target: Cytochrome P450 3A4 (Homo sapiens) (UniProt P08684); experiment: qHTS Assay for Inhibitors and Substrates of Cytochrome P450 3A4 (AID 884); further: potency means the concentration at half of the fitted maximal effect; nearly all actives have a fitted effect of over 50% in size
In short: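 Luminescent readout of luciferin produced by CYP3A4 (20 nM) dealkylation of Luciferin-PPXE, 25 uM (its KM). NADPH-driven reaction ran 60 min at RT after 10 min compound preincubation; data scaled to 57 uM ketoconazole as 100% inhibition.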

[9] = target: Cytochrome P450 3A4 (Homo sapiens) (UniProt P08684); experiment: qHTS Assay for Activators of Cytochrome P450 3A4 (AID 885); further: nearly all actives have a fitted effect of over 65% in size
In short: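 CYP3A4 activity: Luciferin-PPXE O-dealkylation, 25uM substrate, 200mM KPO4, RT throughout. Read-out is luciferase luminescence; higher values reflect activation.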

[10] = target: DNA dC->dU-editing enzyme APOBEC-3G (Homo sapiens) (UniProt Q9HC16); experiment: qHTS for inhibitors of Vif-A3G interactions: Validation (AID 588379)
In short: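 Yellow fluorescence (Ex 488, Em 500-530) of Vif-coexpressing HeLa A3G-eYFP cells, scanned by Acumen cytometer, reports blocked A3G degradation. Cells plated at 700/well overnight at 37 deg C before compound addition, then a further overnight compound incubation at 37 deg C.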

[11] = target: Rap guanine nucleotide exchange factor 4 (Homo sapiens) (UniProt Q8WZA2); experiment: Confirmatory qHTS for antagonist of cAMP-regulated guanine nucleotide exchange factor 4 (EPAC2) (AID 1645885); further: nearly all actives have a fitted effect of over 25% in size; further: potency means the concentration at half of the fitted maximal effect
[12] = target: Rap guanine nucleotide exchange factor 3 (Homo sapiens) (UniProt O95398); experiment: Counterscreen qHTS for agonist of cAMP-regulated guanine nucleotide exchange factor 3 (EPAC1) (AID 1645889); further: nearly all actives have a fitted effect of over 40% in size; further: potency means the concentration at half of the fitted maximal effect
In short: as §1

[13] = target: Tumor susceptibility gene 101 protein (Homo sapiens) (UniProt Q99816); experiment: qHTS Assay for Iinhibitors of HIV-1 Budding by Blocking the Interaction of PTAP/TSG101: Hit Validation (AID 651600); further: nearly all actives have a fitted effect of over 70% in size; further: potency means the concentration at half of the fitted maximal effect
In short: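 Tsg101 binding domain 10 uM + FITC-PTAP peptide 50 nM (final), 10 mM HEPES pH 7.5/0.15 M NaCl/0.01% Tween 20/3 mM EDTA/0.1 mM TCEP; 20 min RT; FP read, FITC filters.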

[14] = qHTS for Inhibitors of the vitamin D receptor (VDR): Hit Validation using a Texas Red Assay (AID 602201); further: potency means the concentration at half of the fitted maximal effect
In short: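 After a 2-hour room-temperature incubation, polarization of Texas-Red emission was read (Ex 595 nm/Em 615 nm). Final mix contained 7 nM Texas Red, 1.5 uM VDR-LBD and LG19078.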

[15] = Confirmation and Secondary Assay for Modulators of Hemoglobin Beta Chain Splicing at IVS2 654 locus (AID 910);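 further: HeLa cells stably carrying EGFP split by mutant beta-globin IVS2-654 intron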
In short: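 Readout: per-well total peak green fluorescence (488 nm ex, 500–520 nm em) from objects 5–250 µm, reflecting correct splicing of an EGFP-654 reporter. Compounds were applied for 2 days at 37 °C to overnight-plated HeLa EGFP-654 cells; controls were DMSO and 500 nM IVS2-654 PNA.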

[16] = Confirmation and Secondary Assay for Modulators of Hemoglobin Beta Chain Splicing at IVS2 705 locus (AID 930);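 further: HeLa cells stably expressing the EGFP-705 splicing reporter; GFP fluorescence per well restored by corrected splicing of the IVS2-705 intron in EGFP; series mostly up to about 46 µM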
In short: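 HeLa cells stably carrying EGFP interrupted by mutant beta-globin intron 2 (IVS2-705) treated 2 days at 37C with compound; 500 nM antisense PNA as control. Correct splicing read as total peak GFP intensity per well by laser-scanning cytometry.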

[17] = target: Ubiquitin carboxyl-terminal hydrolase 1 (Homo sapiens) (UniProt O94782); experiment: Inhibitors of USP1/UAF1: Pilot qHTS (AID 504865); further: potency means the concentration at half of the fitted maximal effect; nearly all actives have a fitted effect of over 35% in size
In short: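 1nM USP1/UAF1 + cpd, 15 min RT; start w/ Ub-Rho 150nM final; kinetic FL 480/540 nm, 6 reads q60 s. Buffer 50mM HEPES pH 7.8, 0.5mM EDTA, 1mM TCEP, 0.01% Tween-20, 0.1 mg/ml BSA.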

[18] = target: Glutathione peroxidase 1 (Homo sapiens) (UniProt P07203); experiment: Primary qHTS Assay for Inhibitors of Recombinant Selenoprotein Glutathione Peroxidase 1 (GPX1) (AID 1845191); further: nearly all actives have a fitted effect of over 65% in size
In short: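 NADPH consumption tracked by fluorescence at 340/450 nm between t=0 and t=15 min, room temperature. Final mix: 10 nM GPX1, 100 nM glutathione reductase, 1 mM GSH, 0.5 mM NADPH, 0.5 mM cumene hydroperoxide, 0.01% BSA; 30 min compound–enzyme preincubation.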

Chain of Tumor susceptibility gene 101 protein (Homo sapiens) (Q99816 whole entry, looked up, the tested form may be a part): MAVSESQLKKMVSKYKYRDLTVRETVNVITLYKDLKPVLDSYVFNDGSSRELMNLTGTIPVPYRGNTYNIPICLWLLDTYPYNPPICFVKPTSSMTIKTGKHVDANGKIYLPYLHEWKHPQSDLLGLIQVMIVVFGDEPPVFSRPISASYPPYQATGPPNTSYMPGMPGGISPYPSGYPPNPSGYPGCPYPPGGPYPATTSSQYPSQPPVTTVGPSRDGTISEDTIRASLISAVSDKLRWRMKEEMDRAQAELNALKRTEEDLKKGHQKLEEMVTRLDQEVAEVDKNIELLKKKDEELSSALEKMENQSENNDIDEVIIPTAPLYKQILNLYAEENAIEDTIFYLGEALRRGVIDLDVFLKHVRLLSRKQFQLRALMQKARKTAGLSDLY
Chain of Rap guanine nucleotide exchange factor 4 (Homo sapiens) (Q8WZA2 whole entry, looked up): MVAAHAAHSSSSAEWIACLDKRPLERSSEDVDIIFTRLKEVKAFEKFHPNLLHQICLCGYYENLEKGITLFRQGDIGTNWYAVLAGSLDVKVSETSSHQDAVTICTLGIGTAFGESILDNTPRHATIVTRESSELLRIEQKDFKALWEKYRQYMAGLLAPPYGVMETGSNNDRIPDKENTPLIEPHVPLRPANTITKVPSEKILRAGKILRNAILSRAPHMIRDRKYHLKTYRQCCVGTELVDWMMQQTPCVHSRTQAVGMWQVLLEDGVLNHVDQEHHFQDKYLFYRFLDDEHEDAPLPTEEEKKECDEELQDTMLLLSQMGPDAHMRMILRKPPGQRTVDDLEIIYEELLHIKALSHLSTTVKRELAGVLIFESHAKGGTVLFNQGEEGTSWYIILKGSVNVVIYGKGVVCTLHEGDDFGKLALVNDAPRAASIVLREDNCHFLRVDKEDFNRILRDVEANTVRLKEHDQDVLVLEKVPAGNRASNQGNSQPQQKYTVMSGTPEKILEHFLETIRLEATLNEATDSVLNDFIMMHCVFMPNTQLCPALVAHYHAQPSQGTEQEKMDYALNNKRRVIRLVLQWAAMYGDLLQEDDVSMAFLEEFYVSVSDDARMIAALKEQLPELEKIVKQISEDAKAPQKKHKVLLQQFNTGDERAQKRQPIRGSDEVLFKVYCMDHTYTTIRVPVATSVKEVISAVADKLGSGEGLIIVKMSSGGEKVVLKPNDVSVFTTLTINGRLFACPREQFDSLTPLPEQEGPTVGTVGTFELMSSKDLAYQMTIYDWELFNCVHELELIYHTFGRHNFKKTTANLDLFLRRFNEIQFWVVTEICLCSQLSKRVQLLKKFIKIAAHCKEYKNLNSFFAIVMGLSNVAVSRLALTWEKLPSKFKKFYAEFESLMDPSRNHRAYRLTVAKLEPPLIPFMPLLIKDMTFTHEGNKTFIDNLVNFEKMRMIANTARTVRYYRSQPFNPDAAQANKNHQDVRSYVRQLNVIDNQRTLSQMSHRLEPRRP
Chain of Rap guanine nucleotide exchange factor 3 (Homo sapiens) (O95398 whole entry, looked up): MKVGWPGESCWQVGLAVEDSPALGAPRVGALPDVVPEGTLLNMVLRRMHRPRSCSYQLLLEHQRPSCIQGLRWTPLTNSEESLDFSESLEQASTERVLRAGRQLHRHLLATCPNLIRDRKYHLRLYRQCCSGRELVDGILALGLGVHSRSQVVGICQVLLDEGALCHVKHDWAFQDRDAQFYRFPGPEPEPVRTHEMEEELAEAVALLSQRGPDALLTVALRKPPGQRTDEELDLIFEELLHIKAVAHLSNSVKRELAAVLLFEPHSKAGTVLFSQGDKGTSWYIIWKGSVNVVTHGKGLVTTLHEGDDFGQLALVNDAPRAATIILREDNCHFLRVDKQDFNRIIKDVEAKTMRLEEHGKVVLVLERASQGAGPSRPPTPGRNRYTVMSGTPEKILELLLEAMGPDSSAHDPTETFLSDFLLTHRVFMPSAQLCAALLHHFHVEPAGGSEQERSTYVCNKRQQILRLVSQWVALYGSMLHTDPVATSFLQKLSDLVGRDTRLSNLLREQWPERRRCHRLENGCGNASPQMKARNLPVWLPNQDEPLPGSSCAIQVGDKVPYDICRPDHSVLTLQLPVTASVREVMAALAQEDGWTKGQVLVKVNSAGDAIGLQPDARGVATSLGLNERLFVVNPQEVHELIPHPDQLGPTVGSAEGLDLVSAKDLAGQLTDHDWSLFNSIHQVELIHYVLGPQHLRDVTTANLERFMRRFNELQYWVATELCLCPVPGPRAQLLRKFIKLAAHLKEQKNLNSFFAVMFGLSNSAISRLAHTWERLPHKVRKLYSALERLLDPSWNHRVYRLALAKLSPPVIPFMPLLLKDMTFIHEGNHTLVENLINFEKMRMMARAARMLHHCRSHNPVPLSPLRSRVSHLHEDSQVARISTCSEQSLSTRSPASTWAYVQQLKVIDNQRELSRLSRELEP
Chain of Glucocorticoid receptor (Homo sapiens) (P04150 whole entry, looked up, the tested form may be a part): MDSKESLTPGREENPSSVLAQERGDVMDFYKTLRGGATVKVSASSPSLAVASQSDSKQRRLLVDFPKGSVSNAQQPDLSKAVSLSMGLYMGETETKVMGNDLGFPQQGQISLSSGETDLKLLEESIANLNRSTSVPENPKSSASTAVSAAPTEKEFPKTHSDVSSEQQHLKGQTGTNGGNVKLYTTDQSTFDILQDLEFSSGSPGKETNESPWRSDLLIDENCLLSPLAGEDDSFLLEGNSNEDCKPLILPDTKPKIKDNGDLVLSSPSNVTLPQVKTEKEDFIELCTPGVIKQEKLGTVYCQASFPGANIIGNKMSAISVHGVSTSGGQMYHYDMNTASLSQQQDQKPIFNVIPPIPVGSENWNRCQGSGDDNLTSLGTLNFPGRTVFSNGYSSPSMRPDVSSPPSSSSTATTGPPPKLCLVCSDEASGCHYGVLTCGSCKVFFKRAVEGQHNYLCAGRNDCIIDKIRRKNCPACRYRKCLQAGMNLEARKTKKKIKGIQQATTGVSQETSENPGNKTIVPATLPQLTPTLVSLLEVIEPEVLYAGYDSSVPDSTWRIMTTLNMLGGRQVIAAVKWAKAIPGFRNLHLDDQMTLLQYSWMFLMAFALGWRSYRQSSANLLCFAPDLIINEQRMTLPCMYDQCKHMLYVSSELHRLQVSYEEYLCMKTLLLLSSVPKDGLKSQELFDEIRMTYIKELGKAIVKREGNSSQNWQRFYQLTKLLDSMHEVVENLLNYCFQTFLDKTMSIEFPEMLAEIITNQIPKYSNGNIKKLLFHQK
Chain of Cytochrome P450 3A4 (Homo sapiens) (P08684 whole entry, looked up): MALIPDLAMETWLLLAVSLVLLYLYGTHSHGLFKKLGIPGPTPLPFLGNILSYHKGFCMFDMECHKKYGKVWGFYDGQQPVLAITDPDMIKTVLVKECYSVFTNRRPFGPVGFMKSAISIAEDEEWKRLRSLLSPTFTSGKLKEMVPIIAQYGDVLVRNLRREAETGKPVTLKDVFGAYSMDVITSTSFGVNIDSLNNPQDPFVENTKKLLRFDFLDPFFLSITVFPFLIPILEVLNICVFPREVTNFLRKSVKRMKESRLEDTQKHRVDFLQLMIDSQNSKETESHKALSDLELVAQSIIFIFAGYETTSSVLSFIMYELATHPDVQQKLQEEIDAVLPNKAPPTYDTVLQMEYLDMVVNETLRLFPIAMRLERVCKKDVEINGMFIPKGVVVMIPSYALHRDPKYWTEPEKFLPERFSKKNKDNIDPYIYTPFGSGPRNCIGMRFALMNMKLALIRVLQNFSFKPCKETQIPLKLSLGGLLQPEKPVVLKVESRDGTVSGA
Chain of Glutathione peroxidase 1 (Homo sapiens) (P07203 whole entry, looked up): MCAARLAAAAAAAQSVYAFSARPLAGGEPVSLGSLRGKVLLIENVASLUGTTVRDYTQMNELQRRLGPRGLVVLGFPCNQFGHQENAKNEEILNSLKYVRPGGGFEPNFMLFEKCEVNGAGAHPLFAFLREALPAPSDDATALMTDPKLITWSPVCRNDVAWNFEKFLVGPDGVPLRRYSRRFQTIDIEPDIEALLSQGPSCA
Chain of DNA dC->dU-editing enzyme APOBEC-3G (Homo sapiens) (Q9HC16 whole entry, looked up): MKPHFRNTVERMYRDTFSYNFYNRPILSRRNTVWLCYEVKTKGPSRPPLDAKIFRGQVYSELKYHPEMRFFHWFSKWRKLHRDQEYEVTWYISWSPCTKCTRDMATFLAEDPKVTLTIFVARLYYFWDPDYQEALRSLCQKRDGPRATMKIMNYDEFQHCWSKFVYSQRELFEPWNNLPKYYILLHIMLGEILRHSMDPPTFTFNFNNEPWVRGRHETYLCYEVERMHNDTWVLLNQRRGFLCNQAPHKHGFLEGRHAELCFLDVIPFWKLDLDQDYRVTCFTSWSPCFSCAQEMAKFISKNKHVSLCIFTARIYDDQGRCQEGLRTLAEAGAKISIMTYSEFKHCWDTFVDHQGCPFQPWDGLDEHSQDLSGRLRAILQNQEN
Chain of Ubiquitin carboxyl-terminal hydrolase 1 (Homo sapiens) (O94782 whole entry, looked up): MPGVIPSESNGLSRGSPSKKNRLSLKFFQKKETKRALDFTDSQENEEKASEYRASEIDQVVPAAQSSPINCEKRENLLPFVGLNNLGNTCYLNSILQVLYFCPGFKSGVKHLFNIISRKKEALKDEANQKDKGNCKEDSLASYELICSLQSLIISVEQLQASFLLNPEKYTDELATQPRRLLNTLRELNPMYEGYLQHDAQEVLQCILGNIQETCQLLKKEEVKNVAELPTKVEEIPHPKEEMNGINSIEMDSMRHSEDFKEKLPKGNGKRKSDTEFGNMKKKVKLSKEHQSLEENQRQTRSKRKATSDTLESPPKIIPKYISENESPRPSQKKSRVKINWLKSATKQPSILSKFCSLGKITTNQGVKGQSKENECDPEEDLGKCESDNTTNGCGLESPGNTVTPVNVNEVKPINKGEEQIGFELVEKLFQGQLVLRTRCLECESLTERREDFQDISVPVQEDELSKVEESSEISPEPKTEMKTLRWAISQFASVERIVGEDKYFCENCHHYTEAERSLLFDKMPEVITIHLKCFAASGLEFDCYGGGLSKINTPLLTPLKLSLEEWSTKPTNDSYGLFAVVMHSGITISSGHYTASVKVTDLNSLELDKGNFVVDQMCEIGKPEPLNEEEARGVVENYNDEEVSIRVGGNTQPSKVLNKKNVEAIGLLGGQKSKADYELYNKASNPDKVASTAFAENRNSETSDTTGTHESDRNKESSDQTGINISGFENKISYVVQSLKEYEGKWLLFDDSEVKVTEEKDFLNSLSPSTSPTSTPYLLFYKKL

O=c1oc2ccccc2c(O)c1C(c1ccc([N+](=O)[O-])cc1)c1c(O)c2ccccc2oc1=O
Potency [1]: 15.8 µM (active)
Potency [2]: inactive
activation [3]: 0% [at 17.1 µM, percent relative to cAMP agonist control]
activity change, negative = inhibition [4]: -13.4% [at 30.8 µM]

CCCCC/C=C\C/C=C\C/C=C\C/C=C\CCCC(=O)Nc1ccc(O)cc1
Potency [5]: > 46 µM
Potency [6]: > 46 µM
outcome [7]: inactive
Potency [8]: 5.01 µM (active)
Potency [9]: inactive
outcome [10]: inactive
Potency [1]: inactive
Potency [2]: inactive
Potency [3]: inactive
Potency [11]: inactive

Cc1cc(C=C(C#N)C#N)ccc1N1CCCC1
Potency [1]: inactive
Potency [2]: 100 µM (active)
Potency [3]: 112 µM (active)
outcome [4]: inactive
Potency [12]: 28.2 µM (active)

CC(C)CCn1c(=O)c(C(=O)Nc2ccccc2S(N)(=O)=O)c(O)c2ccccc21
Potency [1]: 75.7 µM (active)
Potency [2]: inactive
Potency [3]: inactive
outcome [4]: inactive
Potency [12]: inactive

COc1ccc(CN2C(=O)NC(=O)/C(=C/c3ccc([N+](=O)[O-])s3)C2=O)cc1
Potency [1]: 9.53 µM (active)
Potency [2]: inactive
Potency [3]: inactive
outcome [4]: inactive

Cc1ccc(N)c(C(=O)c2ccc(Br)cc2)c1
Potency [1]: inactive
Potency [2]: inactive
Potency [11]: inactive
outcome [4]: inactive

O=[N+]([O-])c1ccc(N2CCOCC2)c2c1no[n+]2[O-]
Potency [1]: 47.8 µM (active)
Potency [2]: inactive
Potency [3]: inactive
Potency [12]: inactive

Nc1ccc2ccc3cccc[n+]3c2c1
Potency [13]: 4.11 µM (active)
Potency [1]: inactive
Potency [3]: 100 µM (active)
Potency [11]: inactive
Potency [12]: 39.8 µM (active)

Cc1ccccc1OCC(=O)N1CCN(CCc2ccccn2)CC1
Potency [1]: inactive
Potency [3]: inactive
activity change, negative = inhibition [11]: 1.52% [at 12.7 µM]
outcome [4]: inactive
Potency [12]: inactive

Cn1cc(/C=C2\C(=O)NC(=O)N(c3ccccc3)C2=O)c2ccccc21
Potency [1]: inactive
Potency [3]: 112 µM (active)
Potency [11]: 95.3 µM (active)
outcome [4]: inactive
Potency [12]: inactive

O=[N+]([O-])c1ccc(N2CCCCCC2)c2nonc12
Potency [1]: inactive
Potency [3]: 100 µM (active)
Potency [11]: inactive
outcome [4]: inactive
Potency [12]: 25.1 µM (active)

O=C(c1ccco1)c1cn(Cc2ccccc2)c2ccccc12
Potency [1]: inactive
Potency [2]: inactive
Potency [3]: inactive
outcome [4]: inactive
Potency [12]: inactive

Nc1ccc2nonc2c1[N+](=O)[O-]
Potency [13]: 14.6 µM (active)
Potency [1]: inactive
Potency [3]: 112 µM (active)
Potency [11]: 47.8 µM (active)
outcome [4]: inactive
Potency [12]: 63.1 µM (active)

Cc1cccc(CN2C(=O)CN=C(c3ccccc3)c3ccccc32)c1
Potency [1]: inactive
Potency [3]: inactive
activity change, negative = inhibition [11]: 15.3% [at 12.7 µM]
outcome [4]: inactive

CCOC(=O)[C@]12Cc3ccccc3[C@H]1N(Cc1ccccc1)C(=O)c1cc(OC)ccc12
Potency [1]: inactive
Potency [2]: inactive
activation [3]: -5.98% [at 17.1 µM, percent relative to cAMP agonist control]
activation [12]: 20.9% [at 30.8 µM]

Cc1cccc(N2C(=O)NC(=O)/C(=C\c3cc(C)n(-c4sc5c(c4C#N)CCCC5)c3C)C2=O)c1C
Potency [1]: 30.1 µM (active)
Potency [2]: inactive
Potency [3]: inactive
outcome [4]: inactive

CCOC(=O)c1cc(CC)sc1/N=C/C1C(=O)NC(=S)NC1=O
Potency [1]: inactive
activity change, negative = inhibition [11]: -21.4% [at 12.7 µM]
activity change, negative = inhibition [4]: -8.68% [at 30.8 µM]

COc1ccccc1-n1c(-c2cccs2)nc2ccccc2c1=O
Potency [1]: inactive
Potency [2]: inactive
Potency [11]: inactive
outcome [4]: inactive

Cc1ccccc1N1C(=O)NC(=O)/C(=C\c2ccc3c(c2)CCCN3Cc2ccccc2)C1=O
Potency [14]: 28.2 µM (active)
Potency [1]: 16.9 µM (active)
Potency [2]: inactive
Potency [3]: inactive
outcome [4]: inactive

CC(C)C/C(=N/O)c1cn(C)c2ccccc12
Potency [1]: inactive
Potency [2]: inactive
Potency [3]: inactive
outcome [4]: inactive
Potency [12]: inactive

CC(C)=CCCC1(C)C=Cc2c(O)c3c(c(CC=C(C)C)c2O1)OC12C(=CC4CC1C(C)(C)OC2(C/C=C(/C)C(=O)O)C4=O)C3=O (centres undefined)
Potency [15]: inactive
Potency [16]: inactive
Potency [17]: 20 µM (active)
Potency [1]: 19.8 µM (active)
Potency [2]: inactive
Potency [3]: inactive
Potency [18]: inactive

O=c1[nH]c(=O)n(-c2cccc(F)c2)c(O)c1/C=C1\C=Nc2ccccc21
Potency [1]: inactive
Potency [3]: inactive
Potency [11]: inactive
Potency [12]: inactive

COC1C(OC(=O)c2ccc(C)[nH]2)C(O)C(Oc2ccc3c(O)c(NC(=O)c4ccc(O)c(CC=C(C)C)c4)c(=O)oc3c2Cl)OC1(C)C (centres undefined)
Potency [1]: 30.1 µM (active)
Potency [2]: inactive
Potency [3]: inactive
Potency [12]: inactive

CN1/C(=C\C=C2C(=O)NC(=S)NC2=O)C(C)(C)c2ccccc21
Potency [13]: inactive
Potency [1]: inactive
Potency [3]: 100 µM (active)
Potency [11]: inactive
outcome [4]: inactive

O=C1NC(=S)NC(=O)C1=Cc1cccn1-c1ccc(O)cc1
Potency [14]: inactive
Potency [1]: 3.55 µM (active)
Potency [2]: inactive
activation [3]: 2.5% [at 17.1 µM, percent relative to cAMP agonist control]
activity change, negative = inhibition [11]: -7.44% [at 12.7 µM]

COc1cccc(N2C(=O)NC(=O)/C(=C\c3cn(C)c4ccccc34)C2=O)c1
Potency [1]: inactive
Potency [3]: 100 µM (active)
Potency [11]: inactive
outcome [4]: inactive

Cc1cc(=O)oc2cc(OCC(=O)N3CCC(C(=O)O)(c4ccccc4)CC3)ccc12
Potency [1]: 75.7 µM (active)
Potency [2]: inactive
Potency [3]: inactive
outcome [4]: inactive
